{"source": "PubChem BioAssay (NCI)", "note": "Compounds without any hit were thinned out: in the full panel of roughly 83,000, 20% have a hit.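 Interpretation: 100, growth as untreated; towards 0, rising growth inhibition; 0, no net growth; 0 to -100, cell death. Compounds scoring below 10 were considered active.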 Unmarked numbers belong to inactive results. Active and inactive are the calls of the source."}
{"tested_on": "CAKI-1 renal", "test": "NCI-60 one-dose screen, 48 h (100 = growth as untreated, 0 = no growth, -100 = all killed)", "conditions": "10 µM unless noted", "description": "Growth inhibition of the CAKI-1 human tumor cell line is measured as a screen for anti-cancer activity. Cells are grown in 96 well plates and exposed to the test compound for 48 hours. Compounds are tested at a single concentration, which is 10^-5 M for most compounds. The reported endpoint is percent growth (GI% or GIPRCNT), where numbers from 0 - 100% represent growth inhibition, and numbers from -100% - 0 represent cell death. For example, a value of 40 represents 60% growth inhibition. A value of 0 means no net growth occurred over the course of the experiment. A value of -40 indicates 40% of cells at the beginning of the experiment died by the end of the experiment. A value of -100 means all cells are dead at the end of the experiment.\nNCI-60 Human Tumor Cell Lines Screen was performed using the standard one-dose NCI protocol, which is described in more detail at https://dtp.cancer.gov/discovery_development/nci-60/default.htm.\nCompounds with GIPRCNT values below 10 were considered active. Activity score was based on GIPRCNT using the following formula: […]\nScore is 0 for GIPRCNT values of 100 or above, 50 for GIPRCNT values of 0, and 100 for GIPRCNT values of -100."}
{"smiles": "O=C1NC(=O)C(Cc2ccccc2)(Cc2ccccc2)C(=O)N1", "growth": "114%"}
{"smiles": "Cc1cc([N+](=O)[O-])c(Cl)cc1NS(=O)(=O)c1ccccc1", "growth": "63.7%"}
{"smiles": "CC(C)[C@]12O[C@H]1[C@@H]1O[C@]13[C@]1(O[C@H]1C[C@H]1C4=C(CC[C@@]13C)C(=O)OC4)[C@@H]2OC(=O)OC(C)(C)C", "growth": "-49.8% (active)"}
{"smiles": "CC(=O)[O][Hg][CH2]C1(C)COC(C)([CH2][Hg][O]C(C)=O)CO1", "note": "(stereo not given)", "growth": "-100% (active)"}
{"smiles": "C[As](=O)(O)c1ccc(C(=O)O)cc1", "growth": "120%"}
{"smiles": "CC(/C=N/N=C(N)N)=N\\N=C(N)N", "growth": "57.7%"}
{"smiles": "O=C(/C=C/c1ccccc1)N[C@@H](CO)Cc1cnc[nH]1", "growth": "100%"}
{"smiles": "c1ccc(CCN2CCCCC2Cc2ccccc2)cc1", "note": "(stereo not given)", "growth": "101%"}
{"smiles": "CC(CC(C#N)(c1ccccc1)c1ccccc1)N1CCOCC1", "note": "(stereo not given)", "growth": "92.9%"}
{"smiles": "CC1CC=CCC12C(=O)NC(=S)NC2=O", "note": "(stereo not given)", "growth": "96.6%"}
{"smiles": "CCC[CH2][Sn]([CH2]CCC)([CH2]CCC)[O]C(=O)c1ccc(Cl)cc1Cl", "growth": "-92.6% (active)"}
{"smiles": "ClCCN(CCCl)c1ccc(C=NCCc2c[nH]c3ccccc23)cc1", "growth": "23.5%"}
{"smiles": "O=C(O)CC(Br)C(=O)CBr", "note": "(stereo not given)", "growth": "95.8%"}
{"smiles": "N#[N+]c1cnc([O-])[nH]c1=O", "growth": "94.3%"}
{"smiles": "N#CC1c2ccccc2C=CN1C(=O)c1ccc(N(CCCl)CCCl)cc1", "note": "(stereo not given)", "growth": "69.1%"}
{"smiles": "C[C@]12CC[C@@H]3C4=C(CC[C@H]3[C@@H]1CC[C@@H]2O)CC(=O)CC4", "growth": "92%"}
{"smiles": "c1ccc([As]=[As]c2ccccc2)cc1", "note": "(stereo not given)", "growth": "-51.4% (active)"}
{"smiles": "O=C(CI)Nc1ccc(Br)cc1", "growth": "-67.5% (active)"}
{"smiles": "CC(=O)Oc1ccc(Cl)cc1", "growth": "90.5%"}
{"smiles": "Cc1ccc2oc(=O)c3c(c2c1)OC(N)=C(C#N)C3c1ccco1", "note": "(stereo not given)", "growth": "91.3%"}
{"smiles": "Cc1cc(NC(=O)CCc2ccc(N3C(N)=NC(N)=NC3(C)C)cc2)ccc1S(=O)(=O)F", "growth": "34.2%"}
{"smiles": "Cc1cccc(N=C2c3cc([N+](=O)[O-])ccc3-c3c2cc([N+](=O)[O-])cc3[N+](=O)[O-])c1", "growth": "67.8%"}
{"smiles": "CCC(CO)NC1CCCCC1", "note": "(stereo not given)", "growth": "61.5%"}
{"smiles": "CC(C)CCC[C@@H](C)[C@H]1CC[C@H]2[C@@H]3CC=C4C[C@@H](OC(=O)Cc5ccc(N(CCCl)CCCl)cc5)CC[C@]4(C)[C@H]3CC[C@]12C", "growth": "97%"}
{"smiles": "Nc1ccc([N+](=O)[O-])c2c1Oc1ccccc1O2", "growth": "58.3%"}
{"smiles": "CC(=O)[O][Hg][c]1nc2c(c(=O)n(C)c(=O)n2C)n1C", "growth": "83.5%"}
{"smiles": "CC12CCC3C(CC=C4CC(O)CCC43C)C1C/C(=C\\N1CCOCC1)C2=O", "note": "(stereo not given)", "growth": "91%"}
{"smiles": "NC(=O)C(Cl)Cl", "growth": "98.1%"}
{"smiles": "O=C1C=CC(=O)C2C1C1(Cl)C(Cl)=C(Cl)C2(Cl)C1(Cl)Cl", "note": "(stereo not given)", "growth": "51.8%"}
{"smiles": "O=C(O)c1cccc(CCl)c1", "growth": "106%"}
{"smiles": "COP(=S)(OC)Oc1ccc(SC)c(C)c1", "growth": "92.6%"}
{"smiles": "C[CH2][Pb]([CH2]C)([CH2]C)[O]C(=O)COc1ccccc1", "growth": "-5.81% (active)"}
{"smiles": "CC(=O)C1CCC2C3CC=C4CC(OC(=O)Cc5ccc(N(CCCl)CCCl)cc5)CCC4(C)C3CCC12C", "note": "(stereo not given)", "growth": "87.7%"}
{"smiles": "Clc1ccc(SSC(Cl)(Cl)Cl)cc1", "growth": "119%"}
{"smiles": "COc1ccc(C2SCC(=O)Nc3c2c(C)nn3-c2nc3ccc(C)cc3s2)cc1O", "note": "(stereo not given)", "growth": "31.1%"}
{"smiles": "CCC(C)[C@H]1O[C@]2(C=C[C@@H]1C)C[C@@H]1C[C@@H](C/C=C(\\C)[C@@H](OC3C[C@H](OC)C(O[C@H]4C[C@H](OC)[C@@H](O)[C@H](C)O4)[C@H](C)O3)[C@@H](C)/C=C/C=C3\\CO[C@@H]4[C@H](O)C(C)=C[C@@H](C(=O)O1)[C@]34O)O2", "note": "(stereo not given in full)", "growth": "19.8%"}
{"smiles": "COc1c(O)c2c3c(c1OC)-c1ccccc1CC3N(C)CC2", "note": "(stereo not given)", "growth": "94.3%"}
{"smiles": "NC(=O)OCC(CO)(c1ccccc1)c1ccccc1", "growth": "91.8%"}
{"smiles": "CC(C)OC(=S)[S-].[Au+].c1ccc([PH+](c2ccccc2)c2ccccc2)cc1", "growth": "16.7%"}
{"smiles": "C=CCC1(CC)C(=O)NC(=S)NC1=O", "growth": "96.8%"}
